# In the supplement of paper PMC12645437, “Orthogonal IMiD-Degron Pairs Induce Selective Protein Degradation in Cells” (ACS Chemical Biology, 2025):
# In all, about 8,300 sequences were measured (“log2 fold change of degron read counts, EGFP-low vs EGFP+ sorted cells (limma voom), compound-induced degradation”: median about -1.1, highest 2% from about 3.2 on). This is one part of a sample in which the highest values are shown more often than they occur.
# T1: CRBN, Q96SW2
# T1 chain: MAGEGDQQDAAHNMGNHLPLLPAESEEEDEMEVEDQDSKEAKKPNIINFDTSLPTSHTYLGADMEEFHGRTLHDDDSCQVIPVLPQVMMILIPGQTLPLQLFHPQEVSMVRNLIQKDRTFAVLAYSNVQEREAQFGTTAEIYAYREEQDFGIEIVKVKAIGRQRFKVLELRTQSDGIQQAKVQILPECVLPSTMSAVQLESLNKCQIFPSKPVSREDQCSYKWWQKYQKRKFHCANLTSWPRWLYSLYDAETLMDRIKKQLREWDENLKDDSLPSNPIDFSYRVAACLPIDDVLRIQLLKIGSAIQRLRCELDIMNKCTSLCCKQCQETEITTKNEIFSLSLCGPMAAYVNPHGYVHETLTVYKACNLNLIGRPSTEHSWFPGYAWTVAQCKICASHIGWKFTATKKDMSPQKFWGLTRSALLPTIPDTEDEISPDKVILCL
# B1: 46F_47R_49S_50V_52G_53H_54R_55F_67L_, Q9UKT9 (peptide)
# chain: FRCSVCGHRFTQKGNLLRHIKL
# B2: 46F_47Y_49N_50Q_52G_53H_54G_55F_67L_, Q9UKT9 (peptide)
# chain: FYCNQCGHGFTQKGNLLRHIKL
# B3: 46F_47N_49D_50V_52G_53A_54I_55F_67L_, Q9UKT9 (peptide)
# chain: FNCDVCGAIFTQKGNLLRHIKL
# B4: 46F_47W_49E_50Q_52G_53A_54K_55F_67L_, Q9UKT9 (peptide)
# chain: FWCEQCGAKFTQKGNLLRHIKL
# B5: 46L_47M_49N_50Q_52G_53F_54M_55C_67L_, Q9UKT9 (peptide)
# chain: LMCNQCGFMCTQKGNLLRHIKL
# B6: 46F_47S_49D_50V_52G_53A_54T_55F_67L_, Q9UKT9 (peptide)
# chain: FSCDVCGATFTQKGNLLRHIKL
# B7: 46F_47D_49E_50I_52G_53H_54G_55F_67L_, Q9UKT9 (peptide)
# chain: FDCEICGHGFTQKGNLLRHIKL
# B8: 46F_47S_49E_50I_52G_53H_54V_55F_67L_, Q9UKT9 (peptide)
# chain: FSCEICGHVFTQKGNLLRHIKL
# B9: 46F_47Y_49D_50Q_52G_53A_54I_55F_67L_, Q9UKT9 (peptide)
# chain: FYCDQCGAIFTQKGNLLRHIKL
# B10: 46F_47F_49P_50I_52G_53A_54G_55F_67L_, Q9UKT9 (peptide)
# chain: FFCPICGAGFTQKGNLLRHIKL
# B11: 46F_47Y_49E_50V_52G_53A_54V_55F_67L_, Q9UKT9 (peptide)
# chain: FYCEVCGAVFTQKGNLLRHIKL
# B12: 46F_47E_49E_50V_52G_53A_54V_55F_67L_, Q9UKT9 (peptide)
# chain: FECEVCGAVFTQKGNLLRHIKL
# B13: 46F_47M_49E_50V_52G_53A_54V_55F_67L_, Q9UKT9 (peptide)
# chain: FMCEVCGAVFTQKGNLLRHIKL
# B14: 46F_47V_49D_50V_52G_53A_54D_55F_67L_, Q9UKT9 (peptide)
# chain: FVCDVCGADFTQKGNLLRHIKL
# B15: 46F_47A_49E_50I_52G_53A_54T_55F_67L_, Q9UKT9 (peptide)
# chain: FACEICGATFTQKGNLLRHIKL
# B16: 46F_47M_49E_50I_52G_53A_54T_55F_67L_, Q9UKT9 (peptide)
# chain: FMCEICGATFTQKGNLLRHIKL
# B17: 46F_47Q_49E_50I_52G_53A_54T_55F_67L_, Q9UKT9 (peptide)
# chain: FQCEICGATFTQKGNLLRHIKL
# B18: 46F_47F_49E_50I_52G_53A_54T_55F_67L_, Q9UKT9 (peptide)
# chain: FFCEICGATFTQKGNLLRHIKL
# B19: 46F_47Y_49E_50I_52G_53A_54T_55F_67L_, Q9UKT9 (peptide)
# chain: FYCEICGATFTQKGNLLRHIKL
# B20: 46F_47T_49E_50I_52G_53A_54T_55F_67L_, Q9UKT9 (peptide)
# chain: FTCEICGATFTQKGNLLRHIKL
# B21: 46F_47C_49E_50I_52G_53A_54T_55F_67L_, Q9UKT9 (peptide)
# chain: FCCEICGATFTQKGNLLRHIKL
# B22: 46F_47L_49E_50I_52G_53A_54T_55F_67L_, Q9UKT9 (peptide)
# chain: FLCEICGATFTQKGNLLRHIKL
# B23: 46F_47R_49E_50I_52G_53A_54T_55F_67L_, Q9UKT9 (peptide)
# chain: FRCEICGATFTQKGNLLRHIKL
# B24: 46F_47S_49E_50I_52G_53A_54T_55F_67L_, Q9UKT9 (peptide)
# chain: FSCEICGATFTQKGNLLRHIKL
# B25: 46F_47K_49E_50I_52G_53A_54T_55F_67L_, Q9UKT9 (peptide)
# chain: FKCEICGATFTQKGNLLRHIKL
# B26: 46F_47D_49E_50I_52G_53A_54T_55F_67L_, Q9UKT9 (peptide)
# chain: FDCEICGATFTQKGNLLRHIKL
# B27: 46L_47N_49N_50Q_52G_53F_54H_55C_67L_, Q9UKT9 (peptide)
# chain: LNCNQCGFHCTQKGNLLRHIKL
# B28: 46F_47G_49E_50I_52G_53R_54Q_55F_67L_, Q9UKT9 (peptide)
# chain: FGCEICGRQFTQKGNLLRHIKL
# Target: T1, CRBN, Q96SW2
# Assay: log2 fold change of degron read counts, EGFP-low vs EGFP+ sorted cells (limma voom), compound-induced degradation; higher = more compound-induced degradation of the degron-EGFP fusion; degrons are variants of IKZF1/3 zinc finger 2; compound dose not given here
# Settings: Jurkat, 18 h
# [1] = compound: compound 19 (5-tert-butyl-thalidomide)
# [2] = compound: compound 22 (5-morpholino-thalidomide)
# [3] = compound: compound 33 (diphenyl IMiD analogue)
# 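Further: pooled lentiviral library of zinc finger degron-EGFP fusions in mCherry-positive Jurkat cells, FACS-sorted after compound exposure, with degron abundance counted by next-generation sequencing.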
sequence,measurement,setting,value
B1,log2 fold change of degron read counts,[1],-2.02
same,log2 fold change of degron read counts,[2],-2.85
same,log2 fold change of degron read counts,[3],-2.44
same,log2 fold change of degron read counts,compound: thalidomide,-2.23
B2,log2 fold change of degron read counts,[1],-2.38
same,log2 fold change of degron read counts,[2],-2.88
same,log2 fold change of degron read counts,[3],-2.5
same,log2 fold change of degron read counts,compound: thalidomide,-2.33
B3,log2 fold change of degron read counts,[1],-1.74
same,log2 fold change of degron read counts,[2],-3.02
same,log2 fold change of degron read counts,[3],-1.86
same,log2 fold change of degron read counts,compound: thalidomide,-2.46
B4,log2 fold change of degron read counts,[1],2.4
same,log2 fold change of degron read counts,[2],1.97
same,log2 fold change of degron read counts,[3],-0.464
same,log2 fold change of degron read counts,compound: thalidomide,-0.551
B5,log2 fold change of degron read counts,[1],-1.58
same,log2 fold change of degron read counts,[2],-1.89
same,log2 fold change of degron read counts,[3],-0.98
same,log2 fold change of degron read counts,compound: thalidomide,-1.42
B6,log2 fold change of degron read counts,[1],0.618
same,log2 fold change of degron read counts,[2],0.269
same,log2 fold change of degron read counts,[3],0.317
same,log2 fold change of degron read counts,compound: thalidomide,-0.694
B7,log2 fold change of degron read counts,[1],-3.03
same,log2 fold change of degron read counts,[2],-3.17
same,log2 fold change of degron read counts,[3],-3
same,log2 fold change of degron read counts,compound: thalidomide,-2.57
B8,log2 fold change of degron read counts,[1],-2.99
same,log2 fold change of degron read counts,[2],-2.93
same,log2 fold change of degron read counts,[3],-2.63
same,log2 fold change of degron read counts,compound: thalidomide,-2.67
B9,log2 fold change of degron read counts,[1],-1.03
same,log2 fold change of degron read counts,[2],-1.1
same,log2 fold change of degron read counts,[3],-1.87
same,log2 fold change of degron read counts,compound: thalidomide,-2.56
B10,log2 fold change of degron read counts,[1],3.02
same,log2 fold change of degron read counts,[2],2.16
same,log2 fold change of degron read counts,[3],1.63
same,log2 fold change of degron read counts,compound: thalidomide,0.485
B11,log2 fold change of degron read counts,[1],3.58
same,log2 fold change of degron read counts,[2],3.79
same,log2 fold change of degron read counts,[3],2.82
same,log2 fold change of degron read counts,compound: thalidomide,0.689
B12,log2 fold change of degron read counts,[1],-0.492
same,log2 fold change of degron read counts,[2],-0.885
same,log2 fold change of degron read counts,[3],1.58
same,log2 fold change of degron read counts,compound: thalidomide,2.31
B13,log2 fold change of degron read counts,[1],-1.47
same,log2 fold change of degron read counts,[2],-0.776
same,log2 fold change of degron read counts,[3],2.27
same,log2 fold change of degron read counts,compound: thalidomide,0.961
B14,log2 fold change of degron read counts,[1],-2.64
same,log2 fold change of degron read counts,[2],-1.98
same,log2 fold change of degron read counts,[3],-2.16
same,log2 fold change of degron read counts,compound: thalidomide,-1.73
B15,log2 fold change of degron read counts,[1],3.33
same,log2 fold change of degron read counts,[2],2.04
same,log2 fold change of degron read counts,[3],0.691
same,log2 fold change of degron read counts,compound: thalidomide,0.374
B16,log2 fold change of degron read counts,[1],-1.21
same,log2 fold change of degron read counts,[2],-0.67
same,log2 fold change of degron read counts,[3],2.2
same,log2 fold change of degron read counts,compound: thalidomide,1.15
B17,log2 fold change of degron read counts,[1],0.665
same,log2 fold change of degron read counts,[2],2.58
same,log2 fold change of degron read counts,[3],2.4
same,log2 fold change of degron read counts,compound: thalidomide,3.26
B18,log2 fold change of degron read counts,[1],3.27
same,log2 fold change of degron read counts,[2],3.8
same,log2 fold change of degron read counts,[3],1.79
same,log2 fold change of degron read counts,compound: thalidomide,1.49
B19,log2 fold change of degron read counts,[1],3.58
same,log2 fold change of degron read counts,[2],4.05
same,log2 fold change of degron read counts,[3],2.59
same,log2 fold change of degron read counts,compound: thalidomide,1.19
B20,log2 fold change of degron read counts,[1],0.577
same,log2 fold change of degron read counts,[2],2.27
same,log2 fold change of degron read counts,[3],2.39
same,log2 fold change of degron read counts,compound: thalidomide,2.99
B21,log2 fold change of degron read counts,[1],2.13
same,log2 fold change of degron read counts,[2],2.25
same,log2 fold change of degron read counts,[3],2.55
same,log2 fold change of degron read counts,compound: thalidomide,2.33
B22,log2 fold change of degron read counts,[1],-1.3
same,log2 fold change of degron read counts,[2],-1.41
same,log2 fold change of degron read counts,[3],0.852
same,log2 fold change of degron read counts,compound: thalidomide,1.8
B23,log2 fold change of degron read counts,[1],-0.98
same,log2 fold change of degron read counts,[2],-0.654
same,log2 fold change of degron read counts,[3],1.54
same,log2 fold change of degron read counts,compound: thalidomide,1.42
B24,log2 fold change of degron read counts,[1],2.83
same,log2 fold change of degron read counts,[2],2.57
same,log2 fold change of degron read counts,[3],1.79
same,log2 fold change of degron read counts,compound: thalidomide,1.36
B25,log2 fold change of degron read counts,[1],-1.26
same,log2 fold change of degron read counts,[2],-3.54
same,log2 fold change of degron read counts,[3],-2.61
same,log2 fold change of degron read counts,compound: thalidomide,-1.06
B26,log2 fold change of degron read counts,[1],1.71
same,log2 fold change of degron read counts,[2],0.141
same,log2 fold change of degron read counts,[3],0.186
same,log2 fold change of degron read counts,compound: thalidomide,0.436
B27,log2 fold change of degron read counts,[1],-1.47
same,log2 fold change of degron read counts,[2],-2.01
same,log2 fold change of degron read counts,[3],-1.68
same,log2 fold change of degron read counts,compound: thalidomide,-1.54
B28,log2 fold change of degron read counts,[1],-0.21
same,log2 fold change of degron read counts,[2],-0.999
same,log2 fold change of degron read counts,[3],-1.15
same,log2 fold change of degron read counts,compound: thalidomide,-1.42
